IDE exosite inh: exo-site inhibitors of human IDE, primary screen, biochemical, fluorescence anisotropy, probe displacement | Insulin-degrading enzyme (Homo sapiens), P14735 | purified IDE, FL-6b probe fluorescence polarization; active compounds read low | AID 1259349, 2017 | hit rate 6.3% among 17,000 | z-score at 20 µM;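 active = z-score of -3 or lower, meaning strong loss of probe binding signal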;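 note: His-tagged human IDE residues 42-1019 made in E. coli with 30 nM FL-6b probe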
Target sequence (P14735 42-1019 limits assumed): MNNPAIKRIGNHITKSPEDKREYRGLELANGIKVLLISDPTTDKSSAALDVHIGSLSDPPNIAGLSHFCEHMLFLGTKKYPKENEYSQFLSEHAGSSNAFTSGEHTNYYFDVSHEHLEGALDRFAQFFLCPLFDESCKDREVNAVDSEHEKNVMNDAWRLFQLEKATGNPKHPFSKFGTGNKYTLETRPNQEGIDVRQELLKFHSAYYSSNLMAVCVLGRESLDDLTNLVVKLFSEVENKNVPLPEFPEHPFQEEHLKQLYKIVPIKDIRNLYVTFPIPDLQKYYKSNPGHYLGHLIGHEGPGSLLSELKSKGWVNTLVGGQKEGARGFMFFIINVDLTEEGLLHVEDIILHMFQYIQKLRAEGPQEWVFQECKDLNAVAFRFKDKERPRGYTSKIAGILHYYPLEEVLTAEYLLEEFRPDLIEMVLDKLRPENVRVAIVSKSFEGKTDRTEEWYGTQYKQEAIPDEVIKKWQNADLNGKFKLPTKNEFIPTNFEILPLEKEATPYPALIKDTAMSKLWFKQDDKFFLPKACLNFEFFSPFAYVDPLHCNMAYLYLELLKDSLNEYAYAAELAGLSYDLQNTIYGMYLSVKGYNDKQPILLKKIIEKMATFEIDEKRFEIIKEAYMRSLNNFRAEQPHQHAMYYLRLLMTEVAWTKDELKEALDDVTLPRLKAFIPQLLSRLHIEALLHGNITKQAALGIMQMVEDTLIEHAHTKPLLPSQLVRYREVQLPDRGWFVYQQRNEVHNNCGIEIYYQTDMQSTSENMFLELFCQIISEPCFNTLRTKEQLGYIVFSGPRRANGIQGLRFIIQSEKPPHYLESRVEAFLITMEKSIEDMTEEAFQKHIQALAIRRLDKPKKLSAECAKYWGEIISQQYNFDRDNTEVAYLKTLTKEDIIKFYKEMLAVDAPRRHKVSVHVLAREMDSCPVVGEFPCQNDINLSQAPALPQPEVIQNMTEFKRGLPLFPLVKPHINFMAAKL
The depositor's hits bear a star. The entries come from a sample that favours hits as a whole.

SMILES | IDE exosite inh
O=C(NC[C@@H]1N[C@@H](CO)[C@H]1c1ccccc1)C1CCC1 | 2.5
CC(=O)N1CCCCN2[C@H](CO)[C@H](c3ccc(Br)cc3)[C@@H]2C1 | 3.2
C(=C\c1ccc(C2[C@@H]3CN(Cc4nccs4)C[C@H]2N3)cc1)/c1ccccc1 (some centres not stated) | -2.4
O=C(c1ccccn1)N1CC(=O)N2[C@@H](CO)[C@H](c3ccc(C#Cc4ccccc4)cc3)[C@@H]2C1 | -9.7*
O=C(C[C@@H]1CC[C@H]2[C@@H](COC[C@H](O)CN2C(=O)c2ccncc2)O1)NCc1cc(F)cc(F)c1 | 0.61
C[C@H](CO)N1C[C@H](C)[C@H](CN(C)S(=O)(=O)c2ccc([N+](=O)[O-])cc2)OCc2ccccc2-c2c(n(C)c3ccccc23)C1=O | -1.3
O=C(CC1CC1)N1CC(=O)N2[C@H](CO)[C@H](c3ccc(-c4cccnc4)cc3)[C@H]2C1 | -0.58
Cc1noc(C)c1NC(=O)N(C)C[C@H]1OCc2ccccc2-c2c(n(C)c3ccccc23)C(=O)N([C@H](C)CO)C[C@@H]1C | -0.037
CN(C)C(=O)c1ccc(-c2ccc([C@H]3[C@@H](C#N)N(S(C)(=O)=O)[C@@H]3CO)cc2)cc1 | 0.7
C/C=C/c1ccc([C@@H]2[C@H](CO)N(S(C)(=O)=O)[C@H]2CN(C)C(=O)CC)cc1 | 4.3
COc1ccc(C(=O)Nc2ccc3c(c2)C(=O)N(C)[C@@H]2CC[C@@H](CC(=O)NCC4CC4)O[C@@H]2CO3)cc1 | 0.031
COc1ccc(-c2ccc([C@H]3[C@@H](CO)N4C(=O)CN(C(=O)C5CC5)C[C@@H]34)cc2)cc1 | -0.095
COC(=O)C[C@H]1CC[C@@H]2[C@@H](COc3ccc(NC(=O)Nc4c(C)noc4C)cc3C(=O)N2C)O1 | 0.36
COc1cccc(-c2ccc([C@@H]3[C@H](CO)N4CCCCN(S(=O)(=O)c5cn(C)cn5)C[C@@H]34)cc2)c1 | -11*
CC(=O)N1CCCCN2[C@H](C1)[C@H](c1ccc(-c3ccccc3)cc1)[C@@H]2CO | 0.47
COC(=O)C[C@H]1CC[C@@H]2[C@H](COC[C@@H](O)CN2S(=O)(=O)c2ccccc2OC)O1 | -0.46
O=C(Cc1cccnc1)N1CC(=O)N2[C@H](C1)[C@@H](c1ccc(-c3cccc(F)c3)cc1)[C@@H]2CO | -7*
O=S(=O)(NC[C@H]1N[C@@H](CO)[C@H]1c1ccc(C2=CCCC2)cc1)c1ccccc1 | 7.1
COCC(=O)NC[C@@H]1[C@H](c2ccccc2)[C@H](CO)N1C(C)=O | 4.4
CN(C)C(=O)c1ccc(-c2ccc(C3[C@@H]4CN(C(=O)Cc5ccncc5)C[C@H]3N4)cc2)cc1 (some centres not stated) | 3.6
O=C(C[C@@H]1CC[C@H](NC(=O)c2ccc(F)cc2)[C@H](CO)O1)NCCc1ccccc1 | 3.6
COc1ccc2c3c(n(C)c2c1)[C@@H](CO)N(C(=O)CC1CC1)CC31CN(Cc2ccncc2)C1 | 0.56
CO[C@H]1CN(C)C(=O)c2ccc(NS(=O)(=O)CC(F)(F)F)cc2OC[C@H](C)N(C(=O)NC(C)C)C[C@H]1C | -0.99
OC[C@H]1[C@H](c2ccc(C#Cc3ccccc3F)cc2)[C@@H]2CN(CC3CCOCC3)CCCCN12 | 0.24
O=C(c1ccc(F)cc1)N1CC(=O)N2[C@@H](CO)[C@H](c3ccc(/C=C/c4ccccc4)cc3)[C@@H]2C1 | -5.3*
SMILES | IDE exosite inh
C/C=C/c1ccc([C@@H]2[C@H](CO)N(C(=O)c3ccccc3)C23CN(C(C)=O)C3)cc1 | 1.1
CN1C(=O)c2cc(NC(=O)Nc3ccccc3Cl)ccc2OC[C@H]2O[C@H](CC(=O)O)CC[C@@H]21 | -6.2*
Cc1ccc(-c2ccc([C@H]3[C@@H](CO)N4C(=O)CN(C(=O)c5cccnc5)C[C@H]34)cc2)cc1 | -3.1*
COc1ccccc1-c1ccccc1[C@@H]1[C@@H](C#N)N(C(=O)C2CCC2)[C@H]1CO | 3.9
O=C(c1cccnc1)N1CC(=O)N2[C@H](CO)[C@H](c3ccc(-c4ccc(F)cc4)cc3)[C@@H]2C1 | 0.28
COc1cccc(-c2ccc([C@H]3[C@@H](CO)N4CCCCN(C(=O)NC(C)C)C[C@@H]34)cc2)c1 | -5.8*
COc1cccc(C#Cc2ccc([C@H]3[C@@H](CO)N4C(=O)CN(C(=O)c5ccccc5)C[C@@H]34)cc2)c1 | 0.74
CCCNC(=O)N1CC(=O)N2[C@H](C1)[C@@H](c1ccc(-c3ccc(C)cc3)cc1)[C@@H]2CO | -2.4
COc1ccccc1C#Cc1ccc([C@H]2[C@@H](CO)N3CCCCN(S(C)(=O)=O)C[C@H]23)cc1 | -9.9*
CCCNC(=O)C[C@@H]1CC[C@@H]2[C@H](COC[C@@H](O)CN2C(=O)c2ccc(F)cc2)O1 | 0.073
CN(C)CC#Cc1ccc([C@H]2[C@H]3CN(C(=O)C4CCC4)CCCCN3[C@H]2CO)cc1 | 2.3
C/C=C/c1cccc(-c2nc(C(=O)NCc3ccccn3)cc3c2[C@H](CCO)N([S@@](=O)C(C)(C)C)C3)c1 | 0.49
CN(C)CC#Cc1ccc([C@@H]2[C@H]3CN(C(=O)CN(C)C)CCCCN3[C@H]2CO)cc1 | 1.7
CN(C)CC#Cc1ccc([C@@H]2[C@H](CO)N3C(=O)CN(C(=O)c4ccccc4)C[C@@H]23)cc1 | 2.4
COc1ccc(C#Cc2ccc([C@@H]3[C@@H](CO)N4CCCCN(C(=O)c5ccncc5)C[C@H]34)cc2)cc1 | 1.7
O=C(c1ccccc1)N1CC(=O)N2[C@H](C1)[C@@H](c1ccc(-c3ccccc3)cc1)[C@@H]2CO | -0.84
CCC(=O)Nc1ccc2c(c1)OC[C@@H](C)N(Cc1ccccc1)C[C@H](C)[C@@H](OC)CN(C)C2=O | 0.52
Cc1ccccc1-c1ccc([C@@H]2[C@H]3CN(C(=O)Cc4ccccn4)CC(=O)N3[C@H]2CO)cc1 | -18*
O=C(c1ccccn1)N1CC(=O)N2[C@@H](CO)[C@@H](c3ccc(C#CCc4ccccc4)cc3)[C@@H]2C1 | -4.7*
COc1cccc(CN2CCCCN3[C@@H](CO)[C@@H](c4ccc(C#Cc5cccnc5)cc4)[C@@H]3C2)c1 | 2.4
Cc1ccccc1-c1ccccc1[C@H]1[C@@H](C#N)N(C(=O)c2ccc(F)cc2)[C@@H]1CO | 0.86
COc1ccccc1-c1ccc([C@@H]2[C@@H](CO)N(C(=O)CN(C)C)[C@H]2C#N)cc1 | -15*
C/C=C/c1ccc([C@@H]2[C@@H](CO)N3C(=O)CN(C(=O)c4cnccn4)C[C@@H]23)cc1 | 1.2
O=C(NC1CCCC1)N1CC(=O)N2[C@H](CO)[C@H](c3ccc(-c4cccnc4)cc3)[C@@H]2C1 | -3.4*
C/C=C/c1ccc([C@H]2[C@@H](CO)N(C(=O)CC)[C@H]2CNC(=O)C2CC2)cc1 | 3.9
SMILES | IDE exosite inh
Cc1ccccc1-c1ccc([C@H]2[C@@H](CO)N3CCCCN(S(=O)(=O)Cc4ccccc4)C[C@@H]23)cc1 | -1.6
O=C(CC1CC1)N1CC(=O)N2[C@H](CO)[C@@H](c3ccc(/C=C/c4ccccc4)cc3)[C@@H]2C1 | -1.2
CN(C)CC#Cc1ccc([C@@H]2[C@@H](CO)N3CCCCN(C(=O)c4ccc5c(c4)OCO5)C[C@@H]23)cc1 | 4.1
CN(C)CC#Cc1ccc([C@H]2[C@H]3CN(C(=O)CN(C)C)CCCCN3[C@H]2CO)cc1 | 4.6
CCCNC(=O)N1C[C@@H](O)COC[C@@H]2O[C@@H](CC(=O)OC)CC[C@H]21 | 2.8
COc1ccccc1NC(=O)N1C[C@@H]2N[C@H](C1)C2c1ccc(/C=C/c2ccccc2)cc1 (some centres not stated) | -0.39
O=C(C1CCC1)N1CC(=O)N2[C@@H](CO)[C@@H](c3ccc(C#CCc4ccccc4)cc3)[C@@H]2C1 | -3.3*

Compound activity (PubChem BioAssay)
